The values that follow come from PubChem BioAssay (NCATS).

Inconclusive results are not listed. A call without a number means that no potency is given here. Unmarked numbers belong to inactive results. Calls of active or inactive are those of the source. Calls follow the shape of the dose curve; as a rule, active = well fitted curve in the direction sought with a large enough effect; inconclusive = small, poorly fitted or top-dose-only effect, or another doubt; inactive = no such curve, though single readings can be large; an effect the other way counts as inactive or inconclusive.

The target in the first assay is Rap guanine nucleotide exchange factor 3 (Homo sapiens) (UniProt O95398). In words: Confirmatory qHTS for agonist of cAMP-regulated guanine nucleotide exchange factor 3 (EPAC1) (AID 1645881).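 Also: EPAC1 catalysed release of BODIPY-GDP from Rap1B seen as fluorescence loss; nearly all actives have a fitted effect of over 75% in size.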 The note with it: EPAC1 Rap1B BODIPY-GDP exchange fluorescence; series mostly up to 154 µM.
Rap guanine nucleotide exchange factor 3 (Homo sapiens), sequence (O95398 whole entry, looked up): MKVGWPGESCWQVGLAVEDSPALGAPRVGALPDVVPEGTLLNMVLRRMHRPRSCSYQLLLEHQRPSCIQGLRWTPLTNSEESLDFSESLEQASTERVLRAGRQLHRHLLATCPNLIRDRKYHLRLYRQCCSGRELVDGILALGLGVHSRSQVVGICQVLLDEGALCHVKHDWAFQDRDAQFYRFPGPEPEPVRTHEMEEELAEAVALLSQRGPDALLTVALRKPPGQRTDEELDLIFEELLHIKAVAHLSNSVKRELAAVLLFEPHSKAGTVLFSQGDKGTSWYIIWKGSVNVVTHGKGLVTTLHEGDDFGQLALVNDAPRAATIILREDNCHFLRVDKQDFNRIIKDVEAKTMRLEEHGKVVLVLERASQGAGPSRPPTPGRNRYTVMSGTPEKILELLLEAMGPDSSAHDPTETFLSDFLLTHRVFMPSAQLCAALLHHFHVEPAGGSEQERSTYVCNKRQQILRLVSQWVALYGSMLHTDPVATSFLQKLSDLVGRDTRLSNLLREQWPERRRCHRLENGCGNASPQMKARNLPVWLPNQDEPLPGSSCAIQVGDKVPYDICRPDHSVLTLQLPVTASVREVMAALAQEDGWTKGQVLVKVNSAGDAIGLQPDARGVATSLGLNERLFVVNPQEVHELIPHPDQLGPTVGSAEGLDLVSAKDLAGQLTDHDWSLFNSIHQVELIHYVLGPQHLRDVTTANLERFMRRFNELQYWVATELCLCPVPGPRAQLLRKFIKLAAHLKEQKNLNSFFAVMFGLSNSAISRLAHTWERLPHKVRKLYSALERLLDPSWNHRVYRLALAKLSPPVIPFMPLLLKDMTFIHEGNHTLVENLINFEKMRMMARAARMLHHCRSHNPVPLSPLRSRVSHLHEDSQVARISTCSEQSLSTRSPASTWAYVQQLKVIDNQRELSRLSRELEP
Take `O=C(COc1ccc(Br)cc1Cl)c1ccc[nH]1`: the Potency entry was “inactive”. Take `COc1cnc(-c2ccccc2)nc1Sc1ccccc1`: the Potency result was “inactive”. For the molecule `COc1ccc2[nH]cc(CCNc3ncncc3-c3ccccc3Cl)c2c1`, the Potency result was “inactive”.

As to `Cn1ccc2c(N3CCCCCCC3)cc3c(c21)C1CCC3O1` (stereo unspecified), the Potency result is “inactive”.

On to `COc1ccc(NC(=O)CSc2ccccc2)cc1S(=O)(=O)N1CCCCC1`, for which the Potency result was “inactive”. For `COC(=O)c1ccc2nc(-c3ccc(F)cc3)c(Cc3ccsc3)n2c1`, the Potency entry is “inactive”. Take `Cc1cc2ccccn2c1C(=O)c1ccc(F)cc1`: the Potency result is “inactive”. Turning to `COc1ccc2c(c1)CCc1c(C(=O)N(C)c3ccccc3)noc1-2`, the Potency entry was “inactive”. On to `COc1ccc(C2CC(=O)Oc3ccc(OC)cc32)cc1` (stereo unspecified), for which the Potency entry was “inactive”. For `CC(=O)Nc1ccc(NC(=O)C2Cc3c(-c4ccc5c(c4)OCO5)ccnc3O2)cc1` (stereo unspecified), the Potency result was “inactive”. Still for that read-out and setting: to `CCOc1nc(-c2ccccc2Cl)nc2ccccc12` belongs “inactive”.

Consider `O=c1ccc(NS(=O)(=O)c2ccc(Cl)cc2)cn1Cc1ccc(Cl)c(Cl)c1`, for which the Potency entry was “inactive”. Consider `COc1ccc(C2=CC3=C(Br)C(=O)C(C)(OC(=O)c4cccs4)C(=O)C3=CO2)cc1` (stereo unspecified), for which the Potency entry is “inactive”. Same read-out and setting: for `COc1ccccc1NC(=O)Cc1ccc(-c2ccccc2)cc1` the value was “inactive”. As to `CCOc1ccc(S(=O)(=O)N2CCCCC2)c(C)c1C`, the Potency entry was “inactive”. On the same count and under the same terms, for `COc1ccc2ccc3c(c2c1)N=C[C@]1(O3)N(C)c2ccccc2C1(C)C` the value was “inactive”; for `COC(=O)c1cn(C(=O)c2ccc(OC)c(OC)c2)c2ccccc12`, “inactive”.

With `COC(=O)c1cn(S(=O)(=O)c2ccccc2)c2ccccc12`, the Potency result was “inactive”.

With `COc1ccccc1N(C)c1cc2c(c3c1ccn3C)C1CCC2O1` (stereo unspecified), the Potency result is “inactive”. Still for that read-out and setting: to `O=c1cc(N2CCCCC2)c(-c2ccccc2)nn1Cc1ccccc1` belongs “inactive”.

The next assay has the same target. The assay is described as follows: Counterscreen qHTS for antagonist of cAMP-regulated guanine nucleotide exchange factor 3 (EPAC1) (AID 1645888).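 Also: fluorescence loss as bound BODIPY-GDP is released from Rap1B.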 Conditions: Rap1B-BODIPY-GDP nucleotide exchange, fluorescence; series mostly up to 154 µM. The procedure, abridged:
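Measured: fluorescence of BODIPY-GDP bound to Rap1B, which falls as exchange proceeds. Conditions include 50 uM competing GDP, 5 and 30 min reads, and a later cAMP challenge for antagonist detection.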
On to `O=C1CSC(=Nc2ccccc2)N1Cc1ccccc1`, for which the Potency entry is “inactive”. As to `C=CCN(CC=C)Cc1cc(=O)oc2cc(C)cc(C)c12`, the activity change, negative = inhibition is -4% [at 30.8 µM]. For `COc1ccc(Cl)cc1NC(=O)CN(C)Cc1ccc(OC)c(OC)c1`, the Potency entry is “inactive”. In the case of `Cc1cc(C)c2c(CN3CCCCC3C)cc(=O)oc2c1` (stereo unspecified), the activity change, negative = inhibition is -3.91% [at 30.8 µM]. Turning to `O=C1OC(c2ccccc2)(c2ccccc2)c2ccsc21`, the Potency result is “inactive”.

For the molecule `COC(=O)C1=NN(c2ccccc2)C2(S1)SC(C(C)=O)=C(C)N2c1ccccc1` (stereo unspecified), the Potency entry is “inactive”.

Take `CC(=O)N1N=C2c3ccccc3CCC2C1c1cccs1` (stereo unspecified): the activity change, negative = inhibition was -17.6% [at 30.8 µM]. For the molecule `COc1ccc(C2CC(=O)Oc3cc(C)c(Cl)cc32)cc1` (stereo unspecified), the Potency result is “inactive”. Regarding `CCN(Cc1cc(=O)oc2cc(C)ccc12)c1ccccc1`, the Potency entry was “inactive”.

Turning to `Cc1nc(Nc2ccc(Br)cc2Br)c([N+](=O)[O-])c(=O)[nH]1`, the Potency result was “inactive”.

With `COc1ccc(Nc2cccc3ccccc23)cc1`, the Potency result was “inactive”.

As to `O=C(c1ccccc1F)n1c2c(c3ccccc31)CCCC2`, the Potency result is “inactive”. Turning to `Cc1nn(-c2c(Cl)cc(Cl)cc2Cl)c(=O)c2ccccc12`, the Potency result was “inactive”. As for `CCCCn1nnnc1C(c1cc2ccccc2o1)N1CCN(c2cc(C)nc3ccccc23)CC1` (stereo unspecified), the Potency entry was “inactive”.

Take `Cc1ccc(C23CC4CC(CC(C(=O)N(C)C)(C4)C2)C3)cc1`: the Potency result was “inactive”. Consider `COc1ccc(Cl)cc1NC(=O)CN1c2ccccc2CC1C` (stereo unspecified), for which the Potency entry was “inactive”. For the molecule `COc1c(Cl)cc(Cl)cc1CNc1ccc(S(N)(=O)=O)cc1`, the Potency result was “inactive”. In the case of `Cc1ccn2c(-c3csc(NCc4ccccc4)n3)c(C)nc2c1`, the Potency result is “inactive”.

Consider `O=C(O)CCNC(=O)c1ccc(NC(=O)C(c2ccccc2)c2ccccc2)cc1`, for which the Potency result is “inactive”. Turning to `Cc1oc2cc(Br)c(O)c(Br)c2c1-c1ccccc1`, the Potency result was “inactive”.

Regarding `O=C(COc1ccc(Br)cc1Cl)c1ccc[nH]1`, the Potency result is “inactive”. For the molecule `COc1cnc(-c2ccccc2)nc1Sc1ccccc1`, the Potency result is “inactive”. As to `Cn1ccc2c(N3CCCCCCC3)cc3c(c21)C1CCC3O1` (stereo unspecified), the Potency entry is “inactive”.

Turning to `COc1ccc(NC(=O)CSc2ccccc2)cc1S(=O)(=O)N1CCCCC1`, the Potency result is “inactive”. On to `COC(=O)c1ccc2nc(-c3ccc(F)cc3)c(Cc3ccsc3)n2c1`, for which the activity change, negative = inhibition was -9.08% [at 30.8 µM]. As for `Cc1cc2ccccn2c1C(=O)c1ccc(F)cc1`, the Potency result was “inactive”. Turning to `COc1ccc2c(c1)CCc1c(C(=O)N(C)c3ccccc3)noc1-2`, the Potency entry was “inactive”. For `COc1ccc(C2CC(=O)Oc3ccc(OC)cc32)cc1` (stereo unspecified), the activity change, negative = inhibition was -2.08% [at 30.8 µM]. On to `CC(=O)Nc1ccc(NC(=O)C2Cc3c(-c4ccc5c(c4)OCO5)ccnc3O2)cc1` (stereo unspecified), for which the Potency entry was “inactive”. Take `CCOc1nc(-c2ccccc2Cl)nc2ccccc12`: the Potency entry was “inactive”.

On to `O=c1ccc(NS(=O)(=O)c2ccc(Cl)cc2)cn1Cc1ccc(Cl)c(Cl)c1`, for which the Potency entry was “inactive”.
